The supplement of paper PMC3334620
The full ranking holds about 33,000 sequences; the median of “E-score (-0.5 to 0.5)” is about -0.0059, and the highest 2% start at about 0.26. For the sample, the highest values were picked, then their nearest neighbours and some sequences at random.

biological target: T1, Cin5 (UniProt P40917); assay: PBM E-score (8-mer binding enrichment) (E-score (-0.5 to 0.5)); higher = stronger / more preferred TF binding; conditions: protein concentration: 100 nM; construct: GST-full length
T1 sequence: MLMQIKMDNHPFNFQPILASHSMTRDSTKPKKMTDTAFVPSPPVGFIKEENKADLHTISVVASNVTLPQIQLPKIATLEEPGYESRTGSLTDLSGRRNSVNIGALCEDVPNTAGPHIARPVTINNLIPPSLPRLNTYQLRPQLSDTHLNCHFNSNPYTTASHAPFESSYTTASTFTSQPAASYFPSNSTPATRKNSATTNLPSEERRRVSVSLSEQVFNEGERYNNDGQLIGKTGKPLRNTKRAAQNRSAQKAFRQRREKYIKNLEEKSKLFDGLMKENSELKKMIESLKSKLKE
Procedure: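 Universal 'all 10-mer' protein binding microarrays (Agilent AMADID 015681) probed with GST-tagged S. cerevisiae TFs (full-length or DBD) made by in vitro transcription/translation (PURExpress), about 100-200 nM. Bound TF was detected with fluorescent anti-GST. Each ungapped 8-mer (which stands for itself and its reverse complement) is scored by the PBM enrichment score (E-score), a modified Wilcoxon-Mann-Whitney statistic from -0.5 to +0.5, computed with the Universal PBM Analysis Suite. Scale: above 0.35 generally sequence-specific binding.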

Sequence | PBM E-score
GATGAGTA | 0.152
CGAGAGCC | -0.163
AAGAACAA | 0.197
ATACAGGG | 0.121
AAATTATC | 0.278
ATTCCACC | 0.15
AAACCGCC | 0.0261
ACGCCTTG | -0.0542
ATGCTTAC | 0.265
AGAGATCT | -0.171
AATTGTGC | 0.124
GGTATTTA | 0.0824
GAGCGGAC | -0.251
CCCACCCC | 0.24
AAATAATA | 0.313
GTGATAAC | 0.125
AGTTTTTG | 0.107
ACGGAAAC | -0.00025
AGCAAGGC | -0.0671
ACTATAAA | 0.146
TGCCCTAA | -0.0446
CCCAAGGC | -0.0737
ACATGGTG | 0.0908
GCATCGGC | -0.125
GCACTCCA | -0.111

Sequence | PBM E-score
GGCGGGTA | -0.194
AGTCAACT | -0.157
GGATGCAA | -0.0522
CACAGCAG | 0.0514
AACGCGAG | 0.0992
ATGTAATG | 0.193
ACTAATCT | 0.128
GGTGAACC | -0.108
CGATTACC | 0.143
AATTACGG | 0.141
CATGCACA | 0.156
ACCTACTC | 0.0706
CTCAAACA | 0.0626
CGAGATAA | 0.255
GATAGCAA | 0.279
ATGTAAGG | 0.103
ATTTATAC | 0.253
ATACTTCG | 0.129
CTAGCTTA | 0.256
AATAATAT | 0.356
CATAACAA | 0.252
AACGATCG | 0.0832
GGTTACGA | 0.0792
CTAATCTA | 0.00395
ACAGACAG | 0.195

Sequence | PBM E-score
ATTACCTA | 0.349
GGCTGAGA | -0.0327
ACTATAGT | 0.174
ATTAAATA | 0.274
GTTACGTA | 0.305
TAACAATA | 0.273
CTAATACA | 0.161
GGCTCCAA | -0.169
CACATAAG | 0.109
CGGCTTAG | -0.0489
ATTAACAA | 0.274
CTGGAGAA | -0.202
AATATTGA | 0.172
CAATACAC | 0.00745
CAGACAAC | 0.0843
CGAGCATC | 0.0462
CCATAATC | 0.245
CAATCTTA | 0.0906
TAATAGTA | 0.228
ATCTTTAA | 0.0357
CTCTAAAA | -0.125
ACGTAATG | 0.334
TAATATTA | 0.368
GATTACAC | 0.233
ATGGACAG | -0.15

Sequence | PBM E-score
GTGTTGTA | 0.0125
CACTGCAG | -0.0359
ATTATTCA | 0.262
TCACCAGA | -0.144
GATTAAGA | 0.104
CATCATAA | 0.139
ATTTCGAA | 0.188
ATTTTATA | 0.272
ATCCTCCC | -0.103
CATAAGCA | 0.336
CCACGTAA | 0.165
ACAGCCAG | -0.0281
AAATCCAC | 0.0254
GTGGGAAC | -0.144
ACAACTTA | 0.184
GCTGTTCC | -0.0338
ATTTATTA | 0.306
GGGTCCAA | -0.0685
AATAATCA | 0.257
CATAATCA | 0.385
ACGAGGTA | 0.0339
CTCGCGAC | 0.107
CAATCAAA | 0.151
GAGATCTC | -0.0335
CCACTAAC | 0.0063

Sequence | PBM E-score
TTCTCAAA | 0.15
AATATTTC | 0.18
ACCAATTA | 0.266
AAATTATA | 0.262
ATTGAGTC | 0.103
GCTCTTAA | -0.0595
ATGATGTA | 0.305
CACTATGG | -0.15
CAAGACCA | -0.0752
TACTATAA | 0.333
CCCAATAC | -0.00655
CATAAGGG | 0.1
CATCTGCC | -0.0681
GCAAGGGC | -0.235
CAGCAGAA | -0.0607
CCTAATTA | 0.0517
CGTTTCCA | 0.0865
ATGCATCG | 0.098
GTGACTTA | 0.0722
ATTATTTA | 0.319
CTGCCCAC | -0.151
CTGTATTA | 0.133
AGTAATAT | 0.306
CATGGGGA | -0.0804
ATTATTTC | 0.3

Sequence | PBM E-score
ACCTATAA | -0.0275
AGTATTAT | 0.0851
GTAATTAA | 0.13
GATTGGAA | -0.0265
AAGATATC | 0.207
CCGCCGAC | -0.119
AACGCTAT | 0.0739
AGGTAAGC | 0.321
AAGATTCT | -0.106
CTAAGGCA | -0.173
ATTGCTGA | 0.115
CTCTGGAC | 0.0765
ACGCTAAC | 0.0232
AATTACTA | 0.212
ACAATAAT | 0.267
ATAACGAC | 0.238
CTATTAAG | -0.041
GCTAATAC | 0.153
CATCGATA | 0.258
ATACATAG | 0.159
ATAAGAAA | 0.156
GAGGGCCC | -0.254
ATTTCCCC | 0.0813
ACAGAACA | 0.136
AAGGATAG | 0.0333

Sequence | PBM E-score
CAATCATA | 0.201
TAAGCTGA | 0.267
CAATGGTG | -0.161
GATTAATC | 0.145
CAATTATG | 0.141
CTCGTAAG | 0.304
AATATAAG | 0.276
ATACTAAC | 0.166
CATATTAG | 0.16
CATCAAAC | 0.0949
TTCTCCAA | -0.0656
GGCGGAAA | 0.088
GGCCAGGA | -0.0739
ACAAGTAT | 0.221
GTAGAACA | -0.165
TACATAAA | 0.323
ACGTCAGC | 0.394
ACTATTAC | 0.224
AGTAATTG | 0.132
ACGGTGCA | -0.139
GACTGAAA | -0.0204
ATATCATG | 0.0651
AGTTGAAG | -0.00489
TAAGGCAA | 0.0779
TAATCCAA | 0.283
